# Experimental data as given in PubChem BioAssay.
# Active and inactive are the calls of the source. Rule as the data show it, unless noted: active = inhibition above about 80%; inactive = the rest.
# How the values were obtained:
# [1] = sensitizers of A549 cells to miR-34 induction, primary screen, imaging, A549 dox-inducible miR-34, nuclei and caspase counts (AID 1347080;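 active = compounds whose cell count with miR-34 switched on is under 0.7 times the count with it off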); settings: A549 miR-34 inducible, Hoechst nuclei count, 48 h
# [2] = survival rescue of mitochondrial mutant cells in low glucose, primary screen, MELAS cybrids, Rieske KO mouse fibroblasts, CellTiter-Glo (AID 1508586;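 active = mean z-score across replicates of 1.96 or higher in either the MELAS or the Rieske mutant cell line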;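 also: z relative to plate mean and SD of compound and empty wells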)
# [3] = LFS_MB_P medulloblastoma growth inhibition, cell-based, chromothripsis tumors, cisplatin or BGB combos (AID 1671449); settings: LFS_MB_P medulloblastoma cells;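 also: cells exposed for 96 hours; 0% = vehicle DMSO and 100% = killing by high DMSO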
# [4] = HDN33 neuroblastoma growth inhibition, cell-based, chromothripsis tumors, cisplatin or BGB combos (AID 1671450); settings: HDN33 neuroblastoma cells, stronger effect = higher value;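 also: cells exposed to compound for four days; 0% = vehicle DMSO and 100% = cell killing by high DMSO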
# [5] = ICB984 medulloblastoma cell growth inhibition, synergistic combos for chromothripsis tumors, cisplatin or BGB combos (AID 1671451; call rule not given here;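 also: cells exposed for 96 hours before readout; 0% = vehicle DMSO and 100% = killing by high DMSO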); settings: ICB984 medulloblastoma cells, drug combinations, stronger effect = higher value
# [6] = LFS_MB_1R medulloblastoma cell growth inhibition, synergistic combos for chromothripsis tumors, cisplatin or BGB combos (AID 1671452); settings: LFS_MB_1R medulloblastoma cells, stronger effect = higher value;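 also: cells exposed for 96 hours before readout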
# [7] = HTB85 osteosarcoma cell growth inhibition, synergistic combos for chromothripsis tumors, BGB or cisplatin IC20 combos (AID 1671453); settings: HTB85 osteosarcoma cells, drug combinations, stronger effect = higher value;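 also: cells exposed for 96 hours before readout; 0% = vehicle DMSO and 100% = high DMSO killing control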
# [8] = CRL2098 osteosarcoma cell growth inhibition, synergistic combos for chromothripsis tumors, BGB or cisplatin IC20 combos (AID 1671454); settings: CRL2098 osteosarcoma cells, drug combinations, stronger effect = higher value;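 also: cells exposed for 96 h before readout; 0% = vehicle DMSO and 100% = killing by high DMSO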
# [9] = HD-MB03 medulloblastoma cell growth inhibition, synergistic combos for chromothripsis tumors, BGB or cisplatin IC20 combos (AID 1671455; in the data active = inhibition above about 83%;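 also: 0% = vehicle DMSO and 100% = high DMSO as cytotoxic control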); settings: HD-MB03 medulloblastoma cells, stronger effect = higher value
# [10] = UWB1.289 ovarian carcinoma cell growth inhibition, synergistic combos for chromothripsis tumors, BGB or cisplatin combos (AID 1671456); settings: UWB1.289 ovarian carcinoma cells, stronger effect = higher value;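 also: cells exposed to compound for four days; 0% = vehicle DMSO and 100% = killing by high DMSO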
# [11] = LFS_MB_2R medulloblastoma cell growth inhibition, synergistic combos for chromothripsis tumors, cisplatin combos (AID 1671457); settings: LFS_MB_2R medulloblastoma cells, stronger effect = higher value;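 also: cells exposed to compound for four days before readout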
# [12] = MDA-MB-436 breast carcinoma cell growth inhibition, synergistic combos for chromothripsis tumors, BGB or cisplatin combos (AID 1671458; call rule not given here;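 also: cells exposed for 96 hours; 0% = vehicle DMSO and 100% = killing by high DMSO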); settings: MDA-MB-436 breast carcinoma growth inhibition, drug combinations, stronger effect = higher value
# [13] = UWB1.289_BRCA1 ovarian cancer growth, cell-based, BGB or cisplatin combinations (AID 1671459); settings: UWB1.289 BRCA1 ovarian carcinoma, drug combinations, stronger effect = higher value
# [14] = human astrocyte viability loss, single and combined drugs, cytotoxicity control for chromothriptic childhood tumor combination screen, cell-based, BGB or cisplatin IC20 combos (AID 1671460); settings: Human astrocytes, drug combinations, stronger effect = higher value;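 also: cells exposed to compounds for 96 hours before viability readout; 0% = vehicle and 100% = killing control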
# [15] = growth inhibition of BT084 medulloblastoma cells, cell-based, ICGC_MB145, cisplatin and BGB IC40 combos (AID 1671461); settings: drug combinations, stronger effect = higher value;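 also: cells exposed to drugs for 96 hours; 0% = vehicle DMSO and 100% = high DMSO full killing control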
# [16] = growth inhibition of RCMB18 medulloblastoma cells, cell-based, cisplatin and BGB IC40 combos (AID 1671462); settings: stronger effect = higher value;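 also: cells exposed to compound for four days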
# [17] = growth inhibition of CRL1545 osteosarcoma cells, cell-based, cisplatin and BGB IC20 combos (AID 1671464); settings: stronger effect = higher value;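 also: cells exposed to compound for 96 hours before readout; 0% = vehicle DMSO and 100% = high DMSO killing control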
# [18] = measured here: combination with BGB IC40, at 0.05 µM
# [19] = measured here: with BGB IC20 combination, at 0.5 µM
# [20] = measured here: with cisplatin IC20 combination, at 0.5 µM
# [21] = measured here: combination with cisplatin, at 0.5 µM
# [22] = measured here: combination with cisplatin, at 5 µM
compound,measurement,setting,value
Cc1cc(C#N)cc(C)c1Oc1nc(Nc2ccc(C#N)cc2)nc(N)c1Br,fold change,"[1]; stronger effect = lower value, cell number ratio, induced over uninduced",0.85 (inactive)
same,fold change,[1]; measured here: relative caspase fold change +Dox/-Dox,2.01
same,cell count,"[1]; measured here: total cells with miR-34 induction, stronger effect = lower value",3910
same,cell count,[1]; measured here: total cells without miR-34 induction,4600
same,z-score,"[2]; MELAS cybrid survival, CellTiter-Glo 48 h, stronger effect = higher value",0.252 (inactive)
same,z-score,"[2]; Rieske KO mouse fibroblast survival, CellTiter-Glo 72 h",-0.21
same,inhibition,"[3]; at 0.5 µM, stronger effect = higher value",-6.54% (inactive)
same,inhibition,"[3]; measured here: combination with BGB IC20, at 0.005 µM",-10%
same,inhibition,"[3]; measured here: combination with BGB IC40, at 0.005 µM",-30.6%
same,inhibition,[3]; [18],-26%
same,inhibition,"[3]; measured here: combination with cisplatin, at 0.5 µM, stronger effect = higher value",-19.3%
same,inhibition,"[3]; measured here: combination with cisplatin, at 5 µM, stronger effect = higher value",-60.9%
same,inhibition,"[4]; BGB combo, at 5 µM",-14.1%
same,inhibition,[4]; at 0.5 µM,-5.11% (inactive)
same,inhibition,"[4]; cisplatin combo, at 5 µM",-9.1%
same,inhibition,[4]; [19],-9.33%
same,inhibition,[4]; [20],0.249%
same,inhibition,"[4]; single agent, at 5 µM",-3.14%
same,inhibition,"[5]; BGB IC20 combo, at 0.005 µM",-6.67%
same,inhibition,"[5]; BGB IC40 combo, at 0.005 µM",-12.8%
same,inhibition,"[5]; BGB IC40 combo, at 0.05 µM",-9.57%
same,inhibition,[5]; at 0.5 µM,-33.3% (inactive)
same,inhibition,"[5]; cisplatin combo, at 0.05 µM",-12.6%
same,inhibition,"[5]; cisplatin combo, at 0.5 µM",-45.3%
same,inhibition,"[5]; cisplatin combo, at 5 µM",-4.46%
same,inhibition,"[5]; measured here: 5 uM single agent, at 5 µM",-18.9%
same,inhibition,[6]; at 0.5 µM,-14.8% (inactive)
same,inhibition,[6]; [18],-38.9%
same,inhibition,[6]; [21],-11.1%
same,inhibition,[6]; [22],-7.4%
same,inhibition,[7]; at 0.5 µM,-2.4% (inactive)
same,inhibition,"[7]; measured here: with BGB IC20, at 0.5 µM",-12.9%
same,inhibition,"[7]; measured here: with BGB IC20, at 5 µM",-34.8%
same,inhibition,"[7]; measured here: with cisplatin IC20, at 0.5 µM",-9.12%
same,inhibition,"[7]; measured here: with cisplatin IC20, at 5 µM",-37.6%
same,inhibition,"[7]; single agent, at 5 µM",-5.74%
same,inhibition,[8]; at 0.5 µM,-46.8% (inactive)
same,inhibition,"[8]; measured here: combination with BGB at IC20, at 0.5 µM",-26.7%
same,inhibition,"[8]; measured here: combination with cisplatin at IC20, at 0.5 µM",-48.1%
same,inhibition,[9]; at 0.5 µM,-1.6% (inactive)
same,inhibition,"[9]; measured here: combo with BGB at IC20, at 0.5 µM",6.5%
same,inhibition,"[9]; measured here: combo with cisplatin at IC20, at 0.5 µM",-1.27%
same,inhibition,[10]; at 0.5 µM,1.48% (inactive)
same,inhibition,"[10]; measured here: inhibition with BGB combination, at 0.05 µM",-24.8%
same,inhibition,"[10]; measured here: inhibition with cisplatin combination, at 0.05 µM",0.893%
same,inhibition,[11]; at 0.5 µM,-10.7% (inactive)
same,inhibition,[11]; [21],-24.9%
same,inhibition,[11]; [22],-73.7%
same,inhibition,[12]; at 0.5 µM,-26.8% (inactive)
same,inhibition,"[12]; measured here: BGB combination, at 0.5 µM",-22.5%
same,inhibition,"[12]; measured here: BGB combination, at 5 µM",-28.6%
same,inhibition,"[12]; measured here: cisplatin combination, at 0.5 µM",-43.6%
same,inhibition,"[12]; measured here: cisplatin combination, at 5 µM",-39.5%
same,inhibition,"[13]; BGB combination, concentration series, at 5 µM",11.2%
same,inhibition,[13]; at 0.5 µM,1.32% (inactive)
same,inhibition,"[13]; cisplatin combination, concentration series, at 5 µM",2.3%
same,inhibition,[14]; at 0.5 µM,3.72% (inactive)
same,inhibition,"[14]; measured here: combo with BGB IC20, at 0.5 µM",14%
same,inhibition,"[14]; measured here: combo with cisplatin IC20, at 0.5 µM",-7.51%
same,inhibition,[15]; at 0.5 µM,-18% (inactive)
same,inhibition,"[15]; cisplatin combination, at 0.5 µM",-20.9%
same,inhibition,"[15]; cisplatin combination, at 5 µM",-30.7%
same,inhibition,"[15]; measured here: BGB IC40 combination 0.05 uM, at 0.05 µM",7.73%
same,inhibition,"[15]; single agent, at 5 µM",-20.3%
same,inhibition,[16]; at 0.5 µM,-32.5% (inactive)
same,inhibition,"[16]; cisplatin combo, at 5 µM",-24.1%
same,inhibition,"[16]; measured here: BGB IC40 combination, at 0.05 µM",-39.7%
same,inhibition,[16]; [21],-23%
same,inhibition,"[16]; single agent, at 5 µM",-29.9%
same,inhibition,[17]; at 0.5 µM,0.47% (inactive)
same,inhibition,[17]; [19],4.81%
same,inhibition,[17]; [20],-4%
same,inhibition,"[17]; single agent, at 0.05 µM",-33.2%
same,inhibition,"[17]; single agent, at 5 µM",12%
